Measurements from PubChem BioAssay (EPA / NIEHS).
Results filed as inconclusive are left out. Activity calls are given as the source filed them. How the source made its calls, unless noted: active means hit-call score of the fitted dose curve at least 0.9, where 1 is the maximum; inactive means score below 0.9.

Key:
[1] = CCTE_Padilla_ZF_Score.Swim_bladder: CCTE's 144 Hour Post-fertilization zebrafish Assay Score for Swim Bladder Malformation, Padilla Lab (AID 2284408)
Description: CCTE_Padilla_ZF_Phenotype_Score is a whole embryo, multiplexed assay using zebrafish ova exposed for 144 hours post fertilization on a 96-well plate.CCTE_Padilla_ZF_Score.Swim_bladder is one of one assay component(s) measured or calculated from the CCTE_Padilla_ZF_Phenotype_Score assay. It is designed to make measurements of zebrafish development as detected with brightfield microscopy of developing zebrafish embryos.Data from the assay component CCTE_Padilla_ZF_Score.Swim_bladder was analyzed into 1 assay endpoints. This assay endpoint, CCTE_Padilla_ZF_Score.Swim_bladder, was analyzed in the positive analysis fitting direction relative to DMSO as the negative control and baseline of activity. Using a type of viability reporter, gain-of-signal activity can be used to understand changes in developmentals as they relate to the whole embryo. To generalize the intended target to other relatable targets, this assay endpoint is annotated to the zebrafish development intended target family, where the subfamily is swim bladder morphogenesis.
Zebrafish husbandry: Wild type adult zebrafish (Danio rerio; undefined outbred stock obtained from Aquatic Research Organisms, Hampton, NH, 03842) were housed in an AAALAC-approved animal facility at 28C with a 14:10 h light: dark cycle (lights on at 08:30 h). […]

[2] = CCTE_Padilla_ZF_Score.Position: CCTE's 144 Hour Post-fertilization zebrafish Assay Score for Position, Padilla Lab (AID 2284409)
Method in brief: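 Wild-type zebrafish embryos (with chorions) exposed singly from 6–8 hpf in sealed wells of Hanks' solution at 26C, rinsed at 5 dpf. At 6 dpf, blinded assessors scored abnormal water-column position by brightfield stereomicroscopy, relative to DMSO.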

[3] = CCTE_Padilla_ZF_Score.Living: CCTE's 144 Hour Post-fertilization zebrafish Assay Score for Viability, Padilla Lab (AID 2284410);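 further: larval death at 6 dpf judged by absent heartbeat or coagulation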
Method in brief: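 Wild-type zebrafish embryos were exposed singly from 6–8 hpf in sealed wells of Hanks' solution at 26C, then rinsed at 5 dpf. At 6 dpf, blinded assessors scored mortality (no heartbeat or coagulation) by stereomicroscopy, fitted against DMSO.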

[4] = CCTE_Padilla_ZF_Score.Tail: CCTE's 144 Hour Post-fertilization zebrafish Assay Score for Tail Malformation, Padilla Lab (AID 2284414)
Method in brief: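 Wild-type zebrafish embryos, one per well in 200 uL 10% Hanks', dosed at 6-8 hpf, sealed, and kept at 26 C on a 14:10 h light cycle. Chemical was rinsed out at 5 dpf. Blinded brightfield scoring of tail defects followed at 6 dpf.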

[5] = CCTE_Padilla_ZF_Score.Blood_pooling: CCTE's 144 Hour Post-fertilization zebrafish Assay Score for Blood Pooling, Padilla Lab (AID 2284415)
Method in brief: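 Wild-type outbred zebrafish embryos, one per well in 10% Hanks', exposed from 6–8 hpf in sealed plates at 26C on 14:10 h light:dark, rinsed at 5 dpf. Blinded stereomicroscope scoring of blood pooling at 6 dpf; gain-of-signal versus DMSO.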

[6] = CCTE_Padilla_ZF_Score.Any: CCTE's 144 Hour Post-fertilization zebrafish Assay Score for Any Mortality or Malformation, Padilla Lab (AID 2284416)
Method in brief: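 Wild-type zebrafish embryos with chorions, one per well in 10% Hanks' from 6–8 hpf, dosed in sealed plates at 26 C, 14:10 h light:dark; rinsed at 5 dpf; blinded scoring at 6 dpf for death or malformation, versus DMSO.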

[7] = system: SRY-box transcription factor 2 (SOX2) Protein Expression, Deisenroth Lab, SOX2 (gene 6657); assay: CCTE_Deisenroth_DEVTOX-GLR_Endo_SOX2: CCTE's DevTox GLR-Endo Assay Evaluation of SRY-box transcription factor 2 (SOX2) Protein Expression, Deisenroth Lab (AID 2284412; active means hit-call score of the fitted dose curve at least 0.9, where 1 is the maximum)
Method in brief: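 RUES2-GLR human pluripotent cells were seeded 24 h, then differentiated 48 h with two chemical exposures 24 h apart. Cells were fixed, nuclei stained and imaged by high-content microscopy. Endpoint is %SOX2+ cells over cell count, minus 0.2% DMSO control; 10-point series 1 nM–200 uM.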

[8] = system: SRY-box transcription factor 17 (SOX17) Protein Expression, Deisenroth Lab, SOX17 (gene 64321); assay: CCTE_Deisenroth_DEVTOX-GLR_Endo_SOX17: CCTE's DevTox GLR-Endo Assay Evaluation of SRY-box transcription factor 17 (SOX17) Protein Expression, Deisenroth Lab (AID 2284413)
Method in brief: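 Seed RUES2-GLR cells 24 h; start endoderm differentiation; dose at 0 and 24 h (1 nM - 200 uM, 10 points); fix at 48 h, stain nuclei, image 5 fields/well; compute SOX17+/total cells vs 0.2% DMSO.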

[9] = system: Brachyury (BRA) Protein Expression, TBXT (gene 6862); assay: CCTE_Deisenroth_DEVTOX-GLR_Endo_BRA: CCTE's DevTox GLR-Endo Assay Evaluation of Brachyury (BRA) Protein Expression, Deisenroth Lab (AID 2284417)
Description: CCTE_Deisenroth_DEVTOX-GLR_Endo assay is a cell-based, multiplex-readout assay that uses RUES2-GLR, a human pluripotent cell line, with measurements taken at 48 hours after chemical dosing in a 384-well microplateCCTE_Deisenroth_DEVTOX-GLR_Endo_BRA is 1 of 4 assay components calculated from the CCTE_Deisenroth_DEVTOX-GLR_Endo assay and it measures the percentage of cells in an mesoderm state. Using a type of inducible fluorescent protein reporter, gain-of-signal activity can be used to understand changes in gene expression with fluorescent microscopy. The percentage of BRA+ cells are determined by calculating the number of BRA+ cells divided by the cell count. To generalize the intended target to other relatable targets, this assay component is annotated to the transcription factor intended target family, where the subfamily is T-box protein.Data from the assay component CCTE_Deisenroth_DEVTOX-GLR_Endo_BRA was analyzed as 1 assay endpoint. The endpoint is the percent BRA+ cell population minus the 0.2% DMSO control in the CCTE_Deisenroth_DEVTOX-GLR_Endo assay. Furthermore, this assay endpoint can be referred to as a secondary readout, because this assay has produced multiple assay endpoints where this one serves as a measure of mesoderm differentiation.
All assay protocols are aligned to the DevTox GLR-Endo assay workflow. […]

[10] = CCTE_Deisenroth_DEVTOX-GLR_Endo_CellCount: Viability Assessment in CCTE's DevTox GLR-Endo Assay, Deisenroth Lab (AID 2284420)
Method in brief: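 Percent change in nuclear-stain cell counts versus 0.2% DMSO, from high-content imaging over 5 fields per well. Over a 48 h endoderm differentiation, RUES2-GLR cells received two doses 24 h apart across a 1 nM–200 uM series, with n=4.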

SMILES | outcome [1] | outcome [2] | outcome [3] | outcome [4] | outcome [5] | outcome [6] | outcome [7] | AC50 [8] | AC50 [9] | AC50 [10]
FC(F)(F)COCC(F)(F)F | inactive | inactive | inactive | inactive | inactive | inactive | – | – | – | –
CS(=O)(=O)OCCCCOS(C)(=O)=O | – | – | – | – | – | – | inactive | 44.5 µM (active) | 100 µM (active) | 14.4 µM (active)
